Measurements: PubChem BioAssay (NCATS)
Results filed as inconclusive are left out. Calls of active or inactive are those of the source. Unless noted, calls come from the whole dose curve; as a rule, active = well fitted curve in the direction sought with a large enough effect; inconclusive = small, poorly fitted or top-dose-only effect, or another doubt; inactive = no such curve, though single readings can be large; an effect the other way counts as inactive or inconclusive.

Legend:
[1] = qHTS for Inhibitors of Plasmodium falciparum (DD2) proliferation (AID 504314);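 note: parasite DNA measured by SYBR Green fluorescence after red cell lysis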; settings: P. falciparum Dd2 in erythrocytes, SYBR Green growth, 72 h; series mostly up to 6.11 µM
Method in brief: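 Infected RBCs, 0.3% parasitemia, 2.5% Hct; compound 72 h, 37C/5% CO2; lyse + SYBR Green I, RT overnight, dark; read ex485/em535; normalize to DMSO and artemisinin 0.29 uM.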

[2] = qHTS for Inhibitors of Plasmodium falciparum (GB4) proliferation (AID 504315); note: nearly all actives have a fitted effect of over 50% in size; settings: P. falciparum GB4 in erythrocytes, SYBR Green DNA, 72 h; series mostly up to 6.7 µM
Method in brief: (§1)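 Erythrocytes infected with P. falciparum line (0.3% parasitemia, 2.5% hematocrit final) incubated with compounds 72 h at 37 °C, 5% CO2; SYBR Green lysis buffer added, fluorescence read next day. Normalized to 0.29 uM artemisinin and DMSO.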

[3] = qHTS for Inhibitors of Plasmodium falciparum (7G8) proliferation (AID 504316); note: nearly all actives have a fitted effect of over 65% in size; settings: P. falciparum 7G8 in erythrocytes, SYBR Green DNA, 72 h; series mostly up to 6.7 µM
Method in brief: as §1

[4] = qHTS for Inhibitors of Plasmodium falciparum (HB3) proliferation (AID 504318); note: nearly all actives have a fitted effect of over 60% in size; settings: P. falciparum HB3 in erythrocytes, SYBR Green DNA, 72 h; series mostly up to 7.21 µM
Method in brief: as §1

[5] = qHTS for Inhibitors of Plasmodium falciparum (CP250) proliferation (AID 504320); settings: P. falciparum CP250 in erythrocytes, SYBR Green DNA, 72 h; series mostly up to 6.7 µM
Method in brief: as §1

[6] = molecular target: Atrial natriuretic peptide receptor 1 (Homo sapiens) (UniProt P16066); assay: Natriuretic polypeptide receptor (hNpr1) antagonism - Pilot CMLD screen (AID 1347052; calls by dose curve;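 note: HEK293 cells with hNpr1 stimulated by hNppA peptide at 0.1 nM; cGMP level read as GloSensor luciferase luminescence after agonist stimulation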); settings: HEK293 hNpr1 GloSensor cGMP luminescence, ANP-stimulated; series mostly up to 9.22 µM
Sequence of Atrial natriuretic peptide receptor 1 (Homo sapiens) (P16066 whole entry, looked up): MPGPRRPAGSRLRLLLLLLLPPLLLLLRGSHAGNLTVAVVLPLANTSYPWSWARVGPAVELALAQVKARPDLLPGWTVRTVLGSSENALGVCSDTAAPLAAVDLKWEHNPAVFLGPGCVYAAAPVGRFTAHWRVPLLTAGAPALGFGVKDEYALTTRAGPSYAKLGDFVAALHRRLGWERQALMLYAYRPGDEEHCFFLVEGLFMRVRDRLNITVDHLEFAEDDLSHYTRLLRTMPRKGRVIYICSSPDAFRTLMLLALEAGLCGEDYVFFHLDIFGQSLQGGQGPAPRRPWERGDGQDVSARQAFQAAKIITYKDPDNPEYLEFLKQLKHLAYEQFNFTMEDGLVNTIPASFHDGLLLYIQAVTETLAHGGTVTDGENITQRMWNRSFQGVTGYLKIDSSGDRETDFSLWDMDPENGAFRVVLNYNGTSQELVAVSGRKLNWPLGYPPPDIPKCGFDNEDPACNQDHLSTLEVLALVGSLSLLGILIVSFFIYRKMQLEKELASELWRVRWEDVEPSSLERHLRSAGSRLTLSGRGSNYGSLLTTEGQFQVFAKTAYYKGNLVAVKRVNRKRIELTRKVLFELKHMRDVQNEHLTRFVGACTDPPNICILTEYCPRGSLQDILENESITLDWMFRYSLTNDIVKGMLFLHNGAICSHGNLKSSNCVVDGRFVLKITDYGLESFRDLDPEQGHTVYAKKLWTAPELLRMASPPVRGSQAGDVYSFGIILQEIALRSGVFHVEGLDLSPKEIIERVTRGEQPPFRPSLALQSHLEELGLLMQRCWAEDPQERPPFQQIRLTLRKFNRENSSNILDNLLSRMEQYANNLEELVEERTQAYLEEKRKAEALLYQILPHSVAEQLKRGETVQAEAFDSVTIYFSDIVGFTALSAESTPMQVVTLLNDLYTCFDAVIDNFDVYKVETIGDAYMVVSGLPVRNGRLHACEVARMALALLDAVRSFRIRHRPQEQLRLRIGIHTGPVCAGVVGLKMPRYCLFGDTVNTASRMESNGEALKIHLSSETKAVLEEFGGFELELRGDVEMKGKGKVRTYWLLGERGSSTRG

Measured: Potency

O=C1CCC=C1C(O)c1ccccc1 (stereo unspecified)
inactive: all assays above

CCN1C(=O)NC(c2cccc(F)c2)C(C(=O)OC)=C1C (stereo unspecified)
inactive: all assays above

C=C(C)CCN1C(=O)NC(c2ccccc2)C(C(C)=O)=C1C (stereo unspecified)
inactive: all assays above

CCN1C(=NCCOC)N[C@@H](c2ccccc2)[C@H](C(=O)OC)[C@H]1C
inactive: all assays above

COC(=O)C1=C(C)N(CC2CC2)C(=O)NC1c1ccccc1 (stereo unspecified)
inactive: all assays above

C#CCN1C(=O)[C@]2(OCCC=C[C@H]2C)c2ccccc21
inactive: all assays above

C=CCOC(=O)N[C@@H](c1coc2ccccc2c1=O)[C@@H](C)C=CCC(=O)OC
inactive: all assays above

CCN1C(=O)[C@@H]2[C@H]3[C@H](O)[C@H](O)CC(=NO[C@H](C)c4cn([C@H](CO)Cc5ccccc5)nn4)[C@@H]3CC[C@H]2C1=O
inactive: all assays above

CCN1C(=NCc2ccc3c(c2)OCO3)N[C@@H](c2ccccc2)[C@H](C(=O)OC)[C@H]1C
inactive: all assays above

COc1ccc2c(c1)C(NC(=O)C(F)(F)F)CC21CCCCC1 (stereo unspecified)
inactive: all assays above

COc1cccc([C@H](O)Cn2cc(-c3ccc(CON=C(C)C)cc3)nn2)c1
inactive: all assays above

CCN1C(N(C)CCOC)=NC(c2cccc(F)c2)C(C(=O)OC)=C1C (stereo unspecified)
inactive: all assays above

C=C(C#Cc1ccc(OC)cc1)CCN1C=C(C(=O)OCC)C(c2ccccc2)NC1=O (stereo unspecified)
inactive: all assays above

COc1cccc([C@@H]2Oc3ccc(Br)cc3C(=O)[C@@H]2OC(=O)N[C@H](C)C2CCCCC2)c1
inactive: all assays above

COC(=O)C1=C(C)N(CCC(C)O)C(=O)N(C(C)=O)C1c1ccccc1 (stereo unspecified)
inactive: all assays above

O=C1CCCC(C(C(=O)OCc2ccccc2)C(=O)OCc2ccccc2)C1 (stereo unspecified)
inactive: all assays above
